# Screening data from PubChem.
# Hits are enriched below; roughly 18% of the tested compounds scored in any of these assays.
# HepG2 viability: kills HepG2 cells in TGF-b inhibitor counter-screen; Potency, µM (series often up to 46.1 µM), for inactives: top-dose activity change, negative = cytotoxicity, actives largely listed as cytotoxic; AID 588856; HepG2 CAGA-GFP viability, ATP luminescence, 18 h; 410,000 compounds, 0.76% hits; further: potency means the concentration at half of the fitted maximal effect
#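 CellTiter-Glo luminescence gave cytotoxicity after 18 hours at 37 degrees C. The cells were HepG2 CAGA-GFP in 1% FBS DMEM, stimulated with 500 pg/mL TGF-beta after compound addition. %Activity was normalised to no-cell wells (complete cell-killing) and DMSO (no toxicity), and curves were fitted and classified.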
# TGFb SMAD3 inh: inhibitors of TGF-b signaling; HepG2 CAGA-GFP TGF-b/SMAD3 reporter, GFP fluorescence, 18 h; TGF-beta stimulated, 500 pg/mL final; 410,000 compounds, 1.2% hits; Potency, µM (top dose mostly 46.1 µM), without a hit: at the top dose activity, negative = inhibition, most hits filed as inhibitors; AID 588855; further: potency means the concentration at half of the fitted maximal effect; on the % scale 0 is the no-effect control and ±100 the full control effect; nearly all actives have a fitted effect of over 65% in size
#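 Cell-based qHTS in HEPG2 carrying a CAGA-GFP Smad reporter; compounds added before 500 pg/mL final TGF-beta, 18 h incubation at 37 degrees C, GFP fluorescence quantified per cell by imaging cytometry.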
# TDP1 block: inhibitors of human tyrosyl-DNA phosphodiesterase TDP1; recombinant TDP1, AlphaScreen DNA substrate cleavage; 350,000 compounds, 0.28% hits; Potency, µM (titrated, usually from 130 µM), for the others: at the top dose activity change, negative = inhibition, usual class: inhibitors; AID 485290; further: potency means the concentration at half of the fitted maximal effect; on the % scale 0 is the no-effect control and ±100 the full control effect; nearly all actives have a fitted effect of over 40% in size
# Target sequence (Q9NUW8 whole entry, looked up): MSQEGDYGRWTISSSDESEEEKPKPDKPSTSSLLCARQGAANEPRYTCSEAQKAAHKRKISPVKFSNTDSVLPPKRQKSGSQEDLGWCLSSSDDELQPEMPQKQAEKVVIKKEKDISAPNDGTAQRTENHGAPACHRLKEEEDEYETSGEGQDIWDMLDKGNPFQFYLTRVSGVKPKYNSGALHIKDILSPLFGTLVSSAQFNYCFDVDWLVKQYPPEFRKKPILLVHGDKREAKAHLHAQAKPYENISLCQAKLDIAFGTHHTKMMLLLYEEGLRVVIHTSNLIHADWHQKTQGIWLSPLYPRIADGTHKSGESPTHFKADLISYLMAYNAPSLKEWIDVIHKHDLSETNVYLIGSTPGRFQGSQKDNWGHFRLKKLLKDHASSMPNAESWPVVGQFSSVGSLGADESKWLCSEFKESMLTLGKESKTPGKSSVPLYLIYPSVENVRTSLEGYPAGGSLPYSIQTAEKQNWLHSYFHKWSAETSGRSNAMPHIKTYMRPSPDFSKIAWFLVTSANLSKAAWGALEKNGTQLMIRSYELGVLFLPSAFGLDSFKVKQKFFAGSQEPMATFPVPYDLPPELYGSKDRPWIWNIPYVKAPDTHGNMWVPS
#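 Recombinant human Tdp1 (E. coli-expressed, 1 nM final) preincubated with compounds 15 min at room temperature, then 5'-biotin/3'-phosphotyrosine-FITC DNA substrate (15 nM final) added for 5 min. AlphaScreen beads (10 ug/ml final) added 10 min; cleavage lowers signal.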
# TDP1 cell CPT: DT40-hTDP1 cell growth loss with CPT. chicken DT40 Tdp1-/-;hTDP1 cells + 20 nM CPT, ATP luminescence, 48 h. Potency, µM (highest dose often 46.2 µM), for inactives: top-dose activity change, negative = growth inhibition, hits mostly inhibitors. 420,000 compounds, 12% hits; further: potency means the concentration at half of the fitted maximal effect; on the % scale 0 is the no-effect control and ±100 the full control effect; nearly all actives have a fitted effect of over 55% in size
#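 Cell growth measured by CellTiter-Glo luminescence after a minimum 48 h, 37 C compound exposure with 20 nM CPT in Tdp1-knockout DT40 cells stably expressing hTDP1, seeded 400/well; qHTS titration format.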
# IL1B secr inh: inhibitors of inflammasome signaling (IL-1 beta secretion) | THP-1 LPS/ATP IL-1B secretion, AlphaLISA, 16 h; stronger effect = lower value | activity change, % at 57.5 µM | 360,000 compounds, 4.7% hits | AID 743279; in the data active means activity change below about -50%; inconclusive means mostly about -30% to -49%; further: on the % scale 0 is the no-effect control and ±100 the full control effect
#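 THP-1 cells pretreated 1 hr with compounds (up to 57.5 uM final), then stimulated with LPS (250 ng/mL final) plus ATP (1.25 mM final); secreted IL-1B measured by AlphaLISA after 16 hr, decreased signal indicating inhibition.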
# TDP1 cell noCPT: qHTS for Inhibitors of human tyrosyl-DNA phosphodiesterase 1 (TDP1): qHTS in cells in absence of CPT. 420,000 compounds, 15% hits. AID 686978, 2013. Potency, µM (series often up to 46.2 µM), inactives show top-dose activity change, negative = growth inhibition, actives largely listed as inhibitors. DT40 Tdp1-/- hTDP1 cells, no CPT, ATP luminescence, 48 h; further: potency means the concentration at half of the fitted maximal effect; on the % scale 0 is the no-effect control and ±100 the full control effect; nearly all actives have a fitted effect of over 55% in size
#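 Stably hTDP1-transfected Tdp1-null chicken DT40 cells were treated with library compounds minus camptothecin and grown for at least 48 hr at 37 °C, after which cellular ATP was quantified by luminescence.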
# * hit, by the source's call; i = inactive; ? = inconclusive; . = not tested or not shown; ! = not confirmed by another sample; [ ] = remark or other dose. Unless noted, the call rests on the fitted dose curve; in most records, active means well fitted curve in the direction sought with a large enough effect; inconclusive means small, poorly fitted or top-dose-only effect, or another doubt; inactive means no such curve, though single readings can be large; an effect the other way counts as inactive or inconclusive.
SMILES,HepG2 viability,TGFb SMAD3 inh,TDP1 block,TDP1 cell CPT,IL1B secr inh,TDP1 cell noCPT
Cc1ccc2[nH]c(=O)c(CN(CCO)Cc3nnnn3Cc3ccco3)cc2c1,1%,13%,2%,-29%,.,?
O=C(NCCc1ccc(Cl)cc1)C1COc2ccccc2C1 (stereo not given),-29%,0%,2%,-11%,.,-24%
Cc1cc(C)n(CC(O)Cn2ccc3ccccc32)n1 (stereo not given),1%,2%,-6%,-3%,5,-9%
O=C(Nc1ccc(Br)cc1)c1ccc2c(c1)OCO2,-39%,-15%,1%,-9%,?,13%
CCOC(=O)c1sc(NC(=O)C2c3ccccc3Oc3ccccc32)c(C(=O)OCC)c1C,-46%,?,4%,-15%,.,-15%
CCCCCCCn1c(=O)c(C(=O)OC)c(N)c2ccccc21,-12%,13µM*,.,3.3µM*,-59*,3.3µM*
C=CCNC1=C2C[C@@H](C)C[C@H](OC)[C@H](O)[C@@H](C)/C=C(\C)[C@H](OC(N)=O)[C@@H](OC)/C=C\C=C(/C)C(=O)NC(=CC1=O)C2=O,.,.,12%,1.1µM*,.,0.38µM*
CCOc1cc(NC(=O)CCl)c(OCC)cc1NC(=O)CCl,-57%,1%,-2%,2.9µM*,-81*,1.2µM*
O=C(NNC1=Nc2cccc3cccc1c23)c1ccc(Br)cc1,-13%,6%,-3%,12µM*,55,13µM*
CCc1ccc(-n2c(=O)c3cccnc3n2CC(=O)Nc2cc(F)ccc2F)cc1,-26%,-15%,8%,2.6µM*,.,8.2µM*
C[C@@H]1CN([C@H](C)CO)S(=O)(=O)c2ccc(Br)cc2O[C@H]1CN(C)C(=O)C1CC1,-3%,7%,.,-19%,-6,-9%
COCCC(=O)N1CCC(Oc2ccc(C(=O)N3CCC(N(C)C)C3)cc2)CC1 (stereo not given),-16%,-5%,2%,-1%,13,4%
Cc1ccc(CNC(=O)CCn2ccc3cc(S(=O)(=O)N4CCCC4)ccc32)cc1,0%,-1%,5%,?,13,?
COc1cccc2sc(N(CCN(C)C)C(=O)c3ccc(S(=O)(=O)N4CCCC4)cc3)nc12,1%,-15%,6%,2%,i,?
COc1cc(CO)c(OC)c([N+](=O)[O-])c1,4%,6%,7%,8%,20,11%
Cc1cc(C)cc(N(CC(=O)N2CCCCCC2)S(C)(=O)=O)c1,3%,-3%,.,31%,3,-4%
Cc1cc(=O)n(C)c2ccccc12,5%,-3%,0%,-4%,-1,11%
Cc1ccc2nc3n(c(=O)c2c1)-c1cc2ccccc2cc1C(=O)NC3Cc1ccccc1 (stereo not given),4%,-20%,.,23µM*,8,16µM*
CN(C)c1ccc(-c2cc(NCc3cccnc3)ncn2)cc1,.,.,4%,-17%,.,-16%
COc1ccc(CCN(C)C2CCCN(C(=O)CCC(F)(F)F)C2)cc1OC (stereo not given),17%,10%,.,2%,25,-12%
CC(C)(C)OC(=O)NCc1ccc(NC(=O)c2nc[nH]c2C(=O)N[C@@H](Cc2ccccc2)C(=O)OCc2ccccc2)cc1,-11%,?,11%,?,-65*,?
COc1ccc(-n2nc(C(=O)O)cc2-c2ccccc2)cc1,-4%,7%,.,-1%,2,14%
COc1ccc(S(=O)(=O)Nc2cc(Cl)ccc2OC)cc1,-1%,-7%,7%,2.3µM*,36,2.3µM*
CCN(CCCc1ccccc1)CCCc1ccccc1,-20%,7%,5%,10µM*!,-18,23µM*!
CC1CCCN(CCCNC(=O)c2cc3c(Cl)nc4ccccc4c3s2)C1 (stereo not given),-17%,-2%,3%,10µM*,.,7.3µM*
SMILES,HepG2 viability,TGFb SMAD3 inh,TDP1 block,TDP1 cell CPT,IL1B secr inh,TDP1 cell noCPT
Cc1ccc(CCc2nnc(SCC(=O)Nc3cccc(Cl)c3)n2-c2ccccc2)o1,-33%,-6%,1%,?,1,13µM*
O=C(Nc1cc(Cl)ccc1Cl)c1cc(S(=O)(=O)N2CCc3ccccc3C2)ccc1F,4%,4%,3%,-22%,.,-29%
Cc1ccc2nc(-c3ccc(SCC(=O)Nc4nc(C)cs4)nc3)[nH]c2c1,1%,0%,3%,18µM*,9,10µM*
C[C@@H]1CN([C@@H](C)CO)C(=O)c2cc(NC(=O)Nc3ccccc3)ccc2O[C@H]1CN(C)C(=O)Nc1cccc2ccccc12,-10%,-1%,1%,13µM*,-1,18µM*
O=C(Nc1nc2c(s1)CCCC2)Oc1ccccc1,13%,11%,11%,0%,9,4%
Oc1cccc2ccc(/C=C/c3ccccc3Cl)nc12,-24%,?,.,9.2µM*,29,7.3µM*
C=CCn1c(SCC(=O)N(C)c2c(N)n(Cc3ccccc3)c(=O)[nH]c2=O)nnc1-c1ccccc1OC,13%,-7%,2%,-21%,6,-5%
COc1cc(SC)ccc1C(=O)N1CCN(Cc2ccccc2)CC1,0%,-12%,-4%,-18%,-6,?
CCOc1ccc(NC(=O)c2cn(CC(C)C)c(=O)c3c2c2ccccc2n3C)cc1,-31%,-16%,-1%,?,28,8.2µM*
CC(C)C(=O)Nc1cccc(COc2ccc(CN(Cc3ccccc3)C(=O)OC(C)(C)C)cc2)c1,-12%,-35%,.,?,-6,16µM*
Cc1nn(-c2ccccc2)nc1C(=O)Nc1ccc2[nH]ncc2c1,8%,-21%,6%,-26%,-14,21µM*
Cc1cc2nc(C(C)(C)C)c(Cc3cccc(Cl)c3)n2c(C)c1Br,.,.,.,-20%,53,-24%
CCOC(=O)c1cnc2cc(-c3ccc(Cl)cc3)nn2c1N,8%,12%,6%,-20%,-6,-15%
Cn1nnnc1SCc1c(F)cccc1F,-2%,28%,2%,-2%,11,-19%
COc1ccccc1CCNC(=O)C(=O)c1cn(CC(=O)N2CCOCC2)c2ccccc12,-15%,-9%,2%,?,-21,-19%
Cn1c2c(c(=O)n(C)c1=O)C(C(F)(F)F)(C(F)(F)F)N=C(c1ccc(Cl)cc1)N2,-24%,1.8µM*,2%,0.92µM*,-2,1.3µM*
c1ccc2c(c1)ccn2CCCN1CCCCC1,-18%,-2%,.,-4%,-4,-5%
Cc1csc(NC(=O)c2cc3c(s2)CCCC3)n1,-40%,?,-1%,?,-19,12µM*
O=C(COc1cccnc1[N+](=O)[O-])Nc1c(Cl)cccc1Cl,8%,6%,0%,-7%,14,-8%
